Source: PubChem BioAssay
For part of these data: Entries with a potency or affinity are not part of this list. The source made the active and inactive calls.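 The calls were made as follows, unless noted: active = earlier screen potentiator hit that boosts the TRPC4 ion channel at some dose, with a dose response; inactive = no potentiation, no dose response, or not a prior hit.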

Assays:
[1] = system: TRPC4 beta (transient receptor potential cation channel C4), mouse; experiment: activators of mouse TRPC4 channel, confirmation, cell-based, Fluo4 calcium, HEK293 TRPC4beta/mu-opioid, duplicates, 10 µM (AID 2426;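 active = fluorescence ratio normalized to control raised more than 50% in primary screen plus both repeat runs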); details: Fluo4 calcium fluorescence, at 10 µM; stronger effect = higher value
[2] = system: transient receptor potential cation channel C4 beta (TRPC4), mouse; experiment: activators of mouse TRPC4 channel, confirmation, cell-based, second round, Fluo4, HEK293 TRPC4beta/mu-opioid, 1 µM (AID 2461;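 active = primary screen active and over 50% activation in each of two duplicate runs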); details: Fluo4 calcium fluorescence, at 1 µM; stronger effect = higher value
[3] = system: TRPC4 (transient receptor potential cation channel C4 beta), mouse; experiment: positive allosteric modulators of mouse TRPC4, confirmation, cell-based, second round, Fluo-4, HEK293 TRPC4beta/mu-opioid, 1 µM (AID 2554;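 active = primary screen hit whose fluorescence ratio, in both repeats, exceeds the weak agonist control mean by 3 SD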); details: DAMGO EC20, Fluo-4 calcium flux, at 1 µM; stronger effect = higher value
[4] = system: TRPC4 beta (transient receptor potential cation channel C4), mouse; experiment: positive allosteric modulators of mouse TRPC4, confirmation, cell-based, Fluo-4, HEK293 TRPC4beta/mu-opioid (AID 2555;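 active = primary screen hit whose calcium fluorescence ratio, in both repeats, exceeds the weak agonist control mean by 3 SD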); details: DAMGO EC20, Fluo-4 calcium flux, at 10 µM; stronger effect = higher value
[5] = biological target: Short transient receptor potential channel 4 (Mus musculus) (UniProt Q9QUQ5); experiment: inhibitors of mouse TRPC4 channel, confirmation, cell-based, Fluo4, HEK293 TRPC4beta/mu-opioid (AID 2636;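 active = calcium signal cut by more than 3 SD below the full-agonist control yet still positive, in both repeats and the earlier primary screen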); details: DAMGO, Fluo4 calcium flux, at 10 µM; stronger effect = higher value
[6] = biological target: Short transient receptor potential channel 4 (Mus musculus) (UniProt Q9QUQ5); experiment: inhibitors of mouse TRPC4 channel, confirmation, cell-based, second round, Fluo4, HEK293 TRPC4beta/mu-opioid, 1 µM (AID 2637;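 active = calcium signal ratio cut to more than 3 SD under the fully stimulated control mean yet still positive, in both repeats and the primary screen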); details: Fluo4 calcium flux, DAMGO, at 1 µM; stronger effect = higher value
[7] = biological target: Short transient receptor potential channel 4 (Mus musculus) (UniProt Q9QUQ5); experiment: mouse TRPC4 channel activators, dose response, cell-based, HEK293 TRPC4/mu-opioid, Fluo-4 calcium (AID 434937;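 active = primary screen activator hit with a dose response curve and TRPC4 channel activation at any tested dose; inactive = no activation, no dose response, or not a primary hit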)
[8] = biological target: Short transient receptor potential channel 4 (Mus musculus) (UniProt Q9QUQ5); experiment: TRPC4 positive allosteric modulators, dose response, cell-based, HEK293 TRPC4/mu-opioid, Fluo-4 calcium, EC20 DAMGO (AID 434941);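 also: calcium entry triggered by an EC20 dose of DAMGO at the co-expressed mu-opioid receptor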
[9] = biological target: Short transient receptor potential channel 4 (Mus musculus) (UniProt Q9QUQ5); experiment: mouse TRPC4 channel inhibitors, dose response, cell-based, HEK293 TRPC4/mu-opioid, Fluo-4 calcium (AID 434942;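 active = primary screen inhibitor hit that blocks the TRPC4 channel at some tested dose, yielding a dose curve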)
[10] = biological target: Short transient receptor potential channel 6 (Mus musculus) (UniProt Q61143); experiment: inhibition of mouse TRPC6 channel, confirmation, selectivity assay for TRPC4 inhibitor project, cell-based, HEK293, membrane potential dye, duplicate (AID 434948;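 active = active in primary screen and both duplicates, each dropping signal beyond three positive-control SD with fluorescence still positive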); details: HEK293 TRPC6, membrane potential dye fluorescence, at 10 µM, stimulated with maximal-effect acetylcholine; stronger effect = higher value
[11] = biological target: Short transient receptor potential channel 6 (Mus musculus) (UniProt Q61143); experiment: activation of mouse TRPC6 channel, confirmation, selectivity assay for TRPC4 activator project, cell-based, HEK293, membrane potential dye, duplicate (AID 434950;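 active = membrane potential signal rise above negative control mean plus 3 SD in both duplicates, also active in the earlier TRPC4 screen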); details: HEK293 TRPC6, membrane potential fluorescence, at 10 µM; stronger effect = higher value
[12] = biological target: Short transient receptor potential channel 6 (Mus musculus) (UniProt Q61143); experiment: TRPC6 potentiation by TRPC4 potentiator hits, confirmation, selectivity assay for TRPC4 potentiator project, HEK293 cells, membrane potential dye, duplicate (AID 434952;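 active = compound raising the membrane signal above positive-control mean plus 3 SD in both repeats, and a primary screen hit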); details: HEK293 TRPC6, membrane potential dye fluorescence, at 10 µM, maximal acetylcholine added after compound; stronger effect = higher value
[13] = biological target: Short transient receptor potential channel 4 (Mus musculus) (UniProt Q9QUQ5); experiment: calcium flux activators in TRPC4/5HT1a cells, counter-screen for TRPC4 activator project, cell-based, second counter screen, HEK293 TRPC4/5HT1a, Fluo-4 (AID 434977;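 active = calcium signal rise above buffer-control mean plus 5 SD in both duplicates, and also a hit in the primary screen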); details: Fluo-4 calcium flux, at 10 µM; stronger effect = higher value
[14] = calcium flux inhibitors in TRPC4/5HT1a cells, confirmation, counter-screen for TRPC4 inhibitor project, cell-based, second counter screen, HEK293 TRPC4/5HT1a, Fluo-4 (AID 434978;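 active = primary screen active whose calcium signal fell more than 3 SD beyond the full-serotonin control mean in both duplicate plates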;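 also: serotonin given first at submaximal then at maximal dose after compound preincubation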); details: Fluo-4 calcium flux, at 10 µM, serotonin added to trigger calcium flux; stronger effect = higher value
[15] = system: TRPC4 (mouse), co-expressed with 5HT1a in HEK293; experiment: calcium flux potentiators in TRPC4/5HT1a cells, confirmation, counter-screen for TRPC4 potentiator project, cell-based, second counter screen, HEK293 TRPC4/5HT1a, Fluo-4 (AID 434979;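 active = signal rise over 3 SD above mean of control wells given weak agonist, in both repeats and first screen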); details: Fluo-4 calcium flux, at 10 µM, serotonin added at its EC20 dose; stronger effect = higher value
[16] = calcium flux activation in mu-opioid HEK293 cells, confirmation, counter-screen for TRPC4 activator project, cell-based, HEK293 mu-opioid receptor line (AID 449723;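 active = hit in primary screen, with calcium signal over 5 SD above buffer well mean in both duplicates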;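 also: counter screen cells carry the mu-opioid receptor alone and lack TRPC4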); details: Fluo-4 calcium fluorescence, at 10 µM; stronger effect = higher value
[17] = calcium flux enhancement in mu-opioid HEK293 cells, confirmation, counter-screen for TRPC4 allosteric potentiator project, cell-based, HEK293 mu-opioid receptor line (AID 449724;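 active = calcium signal rise more than 3 SD above the low-dose agonist control mean, in both duplicate plates and the primary screen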); details: Fluo-4 calcium flux, at 10 µM, compound added before EC20 DAMGO stimulus; stronger effect = higher value

Chain of Short transient receptor potential channel 4 (Mus musculus) (Q9QUQ5 whole entry, looked up): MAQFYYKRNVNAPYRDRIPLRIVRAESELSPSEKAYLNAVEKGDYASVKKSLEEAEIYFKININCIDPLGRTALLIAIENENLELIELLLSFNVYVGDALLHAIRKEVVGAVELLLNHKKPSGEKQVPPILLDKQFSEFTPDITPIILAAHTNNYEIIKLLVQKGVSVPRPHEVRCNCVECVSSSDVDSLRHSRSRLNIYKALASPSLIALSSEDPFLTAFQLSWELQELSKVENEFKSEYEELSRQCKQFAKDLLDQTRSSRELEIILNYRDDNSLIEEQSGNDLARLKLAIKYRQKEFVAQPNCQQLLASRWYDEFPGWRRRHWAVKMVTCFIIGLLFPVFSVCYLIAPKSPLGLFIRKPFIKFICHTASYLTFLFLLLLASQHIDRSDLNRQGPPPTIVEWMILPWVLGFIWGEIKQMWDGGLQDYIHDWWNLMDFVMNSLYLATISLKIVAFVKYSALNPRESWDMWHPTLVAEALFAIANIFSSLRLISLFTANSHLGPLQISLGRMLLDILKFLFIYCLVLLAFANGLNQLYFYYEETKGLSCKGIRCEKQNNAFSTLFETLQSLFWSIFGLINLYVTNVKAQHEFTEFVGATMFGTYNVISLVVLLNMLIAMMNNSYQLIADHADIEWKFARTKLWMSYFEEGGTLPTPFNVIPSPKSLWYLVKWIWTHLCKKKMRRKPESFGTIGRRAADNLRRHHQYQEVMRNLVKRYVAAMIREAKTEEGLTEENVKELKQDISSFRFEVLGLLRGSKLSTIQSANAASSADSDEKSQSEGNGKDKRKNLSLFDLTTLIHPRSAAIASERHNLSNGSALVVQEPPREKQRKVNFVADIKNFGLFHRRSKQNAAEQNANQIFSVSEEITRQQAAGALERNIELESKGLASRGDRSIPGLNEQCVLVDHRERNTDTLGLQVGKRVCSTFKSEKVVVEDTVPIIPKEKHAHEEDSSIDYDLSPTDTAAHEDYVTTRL
Chain of Short transient receptor potential channel 6 (Mus musculus) (Q61143 whole entry, looked up): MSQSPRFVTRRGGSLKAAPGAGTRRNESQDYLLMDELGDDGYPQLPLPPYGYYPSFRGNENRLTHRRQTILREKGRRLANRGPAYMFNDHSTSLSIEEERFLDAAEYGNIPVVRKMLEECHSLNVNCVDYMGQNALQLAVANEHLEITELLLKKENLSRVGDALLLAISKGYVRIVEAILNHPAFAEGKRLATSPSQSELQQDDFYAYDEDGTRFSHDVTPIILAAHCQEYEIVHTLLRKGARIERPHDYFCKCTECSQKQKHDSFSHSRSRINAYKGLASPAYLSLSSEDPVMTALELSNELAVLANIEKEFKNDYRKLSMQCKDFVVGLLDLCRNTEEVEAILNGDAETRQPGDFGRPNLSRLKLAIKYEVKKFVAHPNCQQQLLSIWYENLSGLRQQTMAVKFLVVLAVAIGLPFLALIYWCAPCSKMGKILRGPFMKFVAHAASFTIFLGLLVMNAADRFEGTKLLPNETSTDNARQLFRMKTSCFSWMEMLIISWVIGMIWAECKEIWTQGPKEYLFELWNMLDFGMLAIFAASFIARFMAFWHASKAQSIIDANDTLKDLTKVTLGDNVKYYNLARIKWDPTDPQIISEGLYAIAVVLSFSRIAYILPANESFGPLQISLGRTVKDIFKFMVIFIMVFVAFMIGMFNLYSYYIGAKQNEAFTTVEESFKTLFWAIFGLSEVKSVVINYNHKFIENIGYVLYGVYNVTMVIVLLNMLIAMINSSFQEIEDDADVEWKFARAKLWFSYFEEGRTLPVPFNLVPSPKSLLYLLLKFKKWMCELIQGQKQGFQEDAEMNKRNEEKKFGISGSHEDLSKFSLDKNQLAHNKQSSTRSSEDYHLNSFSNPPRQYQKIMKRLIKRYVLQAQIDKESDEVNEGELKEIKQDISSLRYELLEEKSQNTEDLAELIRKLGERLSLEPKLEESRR

Structure (SMILES)	outcome [1]	outcome [2]	outcome [3]	outcome [4]	outcome [5]	outcome [6]	outcome [7]	outcome [8]	outcome [9]	outcome [10]	outcome [11]	outcome [12]	outcome [13]	outcome [14]	outcome [15]	outcome [16]	outcome [17]	potentiation [4]	potentiation [15]	potentiation [3]
O=S(=O)(c1ccc(Oc2ccc(Br)cc2)cc1)N1CCOCC1	inactive	inactive	inactive	inactive	inactive	inactive	inactive	inactive	inactive	inactive	inactive	inactive	inactive	inactive	inactive	inactive	inactive	–	–	–
CCCn1c(N)c(C(=O)CSc2n[nH]c(-c3ccc(C)cc3)n2)c(=O)[nH]c1=O	inactive	inactive	inactive	inactive	inactive	inactive	inactive	inactive	inactive	inactive	inactive	inactive	inactive	inactive	inactive	inactive	inactive	–	–	–
CC(=O)Cc1nsc(NC(=O)c2csc3c2CCCC3)n1	inactive	inactive	inactive	inactive	inactive	inactive	inactive	inactive	inactive	inactive	inactive	inactive	inactive	inactive	inactive	inactive	inactive	–	–	–
Cc1cc2oc(C(=O)N(Cc3ccco3)C3CCS(=O)(=O)C3)cc(=O)c2cc1Cl (stereo not given)	inactive	inactive	inactive	–	inactive	inactive	inactive	inactive	inactive	inactive	inactive	inactive	inactive	inactive	–	inactive	inactive	66% (active)	70.9% (active)	–
C=C(C)COc1ccc(-c2[nH]ncc2Oc2ccc(OC)cc2)c(O)c1	inactive	inactive	inactive	inactive	inactive	inactive	inactive	inactive	inactive	inactive	inactive	inactive	inactive	inactive	inactive	inactive	inactive	–	–	–
CN(Cc1ccccc1)Cc1nc2c(c(=O)n(C)c(=O)n2C)n1CCCc1ccccc1	inactive	inactive	inactive	inactive	inactive	inactive	inactive	inactive	inactive	inactive	inactive	inactive	inactive	inactive	–	inactive	inactive	–	8.51% (active)	–
CN1CCN(CC#CCn2c3ccccc3c3ccccc32)CC1	inactive	inactive	–	–	inactive	inactive	inactive	inactive	inactive	inactive	inactive	inactive	inactive	inactive	–	inactive	inactive	12% (active)	38.7% (active)	10% (active)
CCN(CC)CCOCCOc1ccc(Cl)c2ccccc12	inactive	inactive	inactive	inactive	inactive	inactive	inactive	inactive	inactive	inactive	inactive	inactive	inactive	inactive	–	inactive	inactive	–	11% (active)	–
CC(=O)n1cc([C@@H]2C=C(C(=O)NCc3ccccc3)O[C@H](OCc3ccc(CO)cc3)C2)c2ccccc21	inactive	inactive	inactive	inactive	inactive	inactive	inactive	inactive	inactive	inactive	inactive	inactive	inactive	inactive	–	inactive	inactive	–	14.7% (active)	–
O=C(NC1CC1)c1ccc2c(c1)N(Cc1ccc(Cl)cc1)CCS2	inactive	inactive	inactive	inactive	inactive	inactive	inactive	inactive	inactive	inactive	inactive	inactive	inactive	inactive	inactive	inactive	inactive	–	–	–
CSc1ccc(CN(C)C(C)C(=O)NCc2ccccc2)cc1 (stereo not given)	inactive	inactive	inactive	inactive	inactive	inactive	inactive	inactive	inactive	inactive	inactive	inactive	inactive	inactive	inactive	inactive	inactive	–	–	–
COc1ccc(C(=O)/C=C/C(=O)N(CC(=O)NC2CCCCC2)CC2CCCO2)c(O)c1 (stereo not given)	inactive	inactive	inactive	inactive	inactive	inactive	inactive	inactive	inactive	inactive	inactive	inactive	inactive	inactive	inactive	inactive	inactive	–	–	–
c1ccc(-c2cnc(SCCN3CCOCC3)n2CC2CCCO2)cc1 (stereo not given)	inactive	inactive	inactive	inactive	inactive	inactive	inactive	inactive	inactive	inactive	inactive	inactive	inactive	inactive	inactive	inactive	inactive	–	–	–
COc1ccc(CNc2ccc(Cl)cc2)cc1Cn1ccnc1	inactive	inactive	inactive	inactive	inactive	inactive	inactive	inactive	inactive	inactive	inactive	inactive	inactive	inactive	inactive	inactive	inactive	–	–	–
CC1CC(C)CN(CCCNC(=O)c2ccc(N3CCCC3=O)cc2)C1 (stereo not given)	inactive	inactive	inactive	inactive	inactive	inactive	inactive	inactive	inactive	inactive	inactive	inactive	inactive	inactive	–	inactive	inactive	–	27.3% (active)	–
